Test results from PubChem BioAssay (EPA / NIEHS).
Results filed as inconclusive are left out. Activity calls are given as the source filed them. The calls were made as follows: active = hit-call score of the fitted dose curve at least 0.9, where 1 is the maximum; inconclusive = response in the unintended direction; inactive = score below 0.9.

Key:
[1] = STM_H9_NormalizedViability: Cytotoxicity Assessment at 120 hours in the Stemina devTOX quickPredict H9 human embryonic stem cell (hESC)-based Assay (AID 2283784)
In short: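 CellTiter-Fluor RFU, background-subtracted, expressed relative to 0.1% DMSO neutral control by plate. Pluripotent H9 cells; treatment with daily re-dosing. Plates carried 1uM methotrexate (positive) and 5 nM methotrexate (negative) references.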

AR (gene 367) = AR (gene 367) (UniProt P10275); experiment: ACEA_AR_antagonist_80hr: ACEA Biosciences xCELLigence Real-Time Cell Analysis on Androgen Receptor Antagonism for Proliferation (AID 2283787);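 also: 22Rv1 human prostate cancer cells with growth followed by electrical impedance; hits lower the impedance growth signal relative to DMSO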
AR (gene 367), sequence (P10275 whole entry, looked up): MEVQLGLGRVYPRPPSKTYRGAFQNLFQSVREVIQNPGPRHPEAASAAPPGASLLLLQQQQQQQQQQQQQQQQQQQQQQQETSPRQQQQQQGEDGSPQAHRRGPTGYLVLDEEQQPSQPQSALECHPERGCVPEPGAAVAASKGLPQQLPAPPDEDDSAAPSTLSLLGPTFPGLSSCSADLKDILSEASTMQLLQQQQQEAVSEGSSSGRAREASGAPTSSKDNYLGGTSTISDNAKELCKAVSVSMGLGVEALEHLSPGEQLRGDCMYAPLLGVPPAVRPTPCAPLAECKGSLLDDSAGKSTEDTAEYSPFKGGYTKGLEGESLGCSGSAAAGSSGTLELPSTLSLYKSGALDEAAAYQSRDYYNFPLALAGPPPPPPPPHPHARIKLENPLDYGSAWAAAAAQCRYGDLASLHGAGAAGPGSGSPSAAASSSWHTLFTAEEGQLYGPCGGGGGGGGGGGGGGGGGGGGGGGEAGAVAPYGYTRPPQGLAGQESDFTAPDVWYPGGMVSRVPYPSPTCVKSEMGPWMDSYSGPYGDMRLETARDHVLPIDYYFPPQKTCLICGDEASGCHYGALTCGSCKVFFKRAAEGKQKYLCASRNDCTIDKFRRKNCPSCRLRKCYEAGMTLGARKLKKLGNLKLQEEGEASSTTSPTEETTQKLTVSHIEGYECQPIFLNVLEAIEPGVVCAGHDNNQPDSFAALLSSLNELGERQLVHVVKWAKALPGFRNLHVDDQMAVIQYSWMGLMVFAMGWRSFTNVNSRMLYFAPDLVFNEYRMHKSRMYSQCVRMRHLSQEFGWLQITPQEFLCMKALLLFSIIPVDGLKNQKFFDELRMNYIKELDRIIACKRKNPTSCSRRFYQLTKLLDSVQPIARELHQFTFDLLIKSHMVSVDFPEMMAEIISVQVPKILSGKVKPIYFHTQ
In short: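 Impedance-based real-time growth of 22Rv1 prostate cells, read 80 h after dosing. Eight concentrations, 1:4 series, top 100 uM final (0.5% DMSO), n = 2; signal decrease scored against DMSO.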

[2] = ATG_M_06_XSP1: Attagene TRANS-FACTORIAL Multi-Species (XSP1) HepG2 Assay for M06 Transcription Factor (Internal Marker) (AID 2283790)
In short: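 This background-control readout tracks M06 reporter mRNA, measured by RT-PCR and capillary electrophoresis. HepG2 cells transiently carrying the GAL4-UAS reporter panel were dosed for 24 h with 3 nM 6-alpha-fluorotestosterone added for partial AR stimulation; increases were scored relative to DMSO.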

[3] = ATG_M_61_XSP1: Attagene TRANS-FACTORIAL Multi-Species (XSP1) HepG2 Assay for M61 Transcription Factor (Internal Marker) (AID 2283797)
In short: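 Background-control readout: reporter transcripts measured by RT-PCR and capillary electrophoresis 24 h after dosing transiently transfected HepG2 multi-reporter cells, with 3 nM 6-alpha-fluorotestosterone present. Fitted in the positive direction relative to DMSO.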

[4] = molecular target: mouse Peroxisome Proliferator-activated Receptor gamma (PPARg), Pparg (gene 19016) (UniProt P37238); experiment: ATG_mPPARg_XSP1: Attagene TRANS-FACTORIAL Multi-Species (XSP1) HepG2 Assay for mouse Peroxisome Proliferator-activated Receptor gamma (PPARg) (AID 2283802)
mouse Peroxisome Proliferator-activated Receptor gamma (PPARg), Pparg (gene 19016), sequence (P37238 whole entry, looked up, the tested form may be a part): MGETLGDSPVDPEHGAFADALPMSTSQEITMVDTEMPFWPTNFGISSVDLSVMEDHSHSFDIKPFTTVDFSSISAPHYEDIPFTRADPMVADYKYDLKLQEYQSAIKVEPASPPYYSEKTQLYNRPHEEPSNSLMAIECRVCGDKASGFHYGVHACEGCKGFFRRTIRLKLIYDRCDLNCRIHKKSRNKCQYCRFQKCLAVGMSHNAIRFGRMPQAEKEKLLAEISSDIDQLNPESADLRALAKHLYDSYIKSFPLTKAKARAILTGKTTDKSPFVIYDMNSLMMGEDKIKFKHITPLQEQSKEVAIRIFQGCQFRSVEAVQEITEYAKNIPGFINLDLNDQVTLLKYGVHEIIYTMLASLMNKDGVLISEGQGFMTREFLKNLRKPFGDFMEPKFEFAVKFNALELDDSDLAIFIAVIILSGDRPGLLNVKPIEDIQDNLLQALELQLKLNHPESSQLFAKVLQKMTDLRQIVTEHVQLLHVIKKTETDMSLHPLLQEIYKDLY
In short: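 Readout is reporter mRNA induction, measured by RT-PCR with 6-FAM labelling, HpaI digestion and capillary electrophoresis, 24 h post-dose relative to DMSO. Transient multi-reporter transfection of human HepG2 with mouse PPARg–GAL4 fusion; 3 nM 6-alpha-fluorotestosterone included.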

[5] = molecular target: Nuclear receptor subfamily 1 group I member 2 (Mus musculus) (UniProt O54915); experiment: ATG_mPXR_XSP1: Attagene TRANS-FACTORIAL Multi-Species (XSP1) HepG2 Assay for mouse Pregnane X Receptor (PXR) (AID 2283803)
Nuclear receptor subfamily 1 group I member 2 (Mus musculus), sequence (O54915 whole entry, looked up, the tested form may be a part): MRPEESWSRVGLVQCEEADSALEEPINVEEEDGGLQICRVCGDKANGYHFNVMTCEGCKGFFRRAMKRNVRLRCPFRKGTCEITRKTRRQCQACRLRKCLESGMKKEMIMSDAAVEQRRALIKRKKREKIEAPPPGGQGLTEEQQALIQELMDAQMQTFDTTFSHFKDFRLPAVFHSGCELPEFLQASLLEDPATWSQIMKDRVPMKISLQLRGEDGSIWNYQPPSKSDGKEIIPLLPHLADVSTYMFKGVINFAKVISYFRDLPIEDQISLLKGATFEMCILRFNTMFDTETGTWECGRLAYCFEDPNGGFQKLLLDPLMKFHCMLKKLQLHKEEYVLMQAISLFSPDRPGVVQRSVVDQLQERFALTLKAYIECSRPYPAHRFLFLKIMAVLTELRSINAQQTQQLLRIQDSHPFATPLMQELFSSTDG
In short: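 Transiently transfected HepG2 cells expressing a receptor-Gal4 chimera drive a GAL4-UAS reporter; 3 nM 6-alpha-fluorotestosterone included. Reporter mRNA read 24 h post-dose by RT-PCR and capillary electrophoresis; gain of signal relative to DMSO.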

[6] = molecular target: frog Thyroid hormone Receptor alpha (TRa), thra-a (gene 397942) (UniProt P15204); experiment: ATG_frTRa_XSP1: Attagene TRANS-FACTORIAL Multi-Species (XSP1) HepG2 Assay for frog Thyroid hormone Receptor alpha (TRa) (AID 2283804)
frog Thyroid hormone Receptor alpha (TRa), thra-a (gene 397942), sequence (P15204 whole entry, looked up, the tested form may be a part): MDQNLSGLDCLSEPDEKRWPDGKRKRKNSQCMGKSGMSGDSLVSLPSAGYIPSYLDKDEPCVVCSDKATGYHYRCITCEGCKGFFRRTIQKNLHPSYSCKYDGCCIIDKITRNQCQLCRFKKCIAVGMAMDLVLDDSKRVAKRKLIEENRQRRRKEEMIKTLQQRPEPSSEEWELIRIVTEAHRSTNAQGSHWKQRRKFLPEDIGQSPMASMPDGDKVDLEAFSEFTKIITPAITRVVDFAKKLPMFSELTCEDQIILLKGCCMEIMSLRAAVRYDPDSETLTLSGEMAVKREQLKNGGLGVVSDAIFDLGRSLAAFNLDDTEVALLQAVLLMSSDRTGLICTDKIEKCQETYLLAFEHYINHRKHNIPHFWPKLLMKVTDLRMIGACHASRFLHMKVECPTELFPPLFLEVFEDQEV
In short: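 Reporter transcript induction, measured by RT-PCR with 6-FAM labelling and capillary electrophoresis, 24 hr after dosing transiently transfected HepG2 cells expressing a frog TRa-GAL4 fusion; medium contained 3 nM 6-alpha-fluorotestosterone; increase over DMSO scored.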

[7] = molecular target: human Thyroid hormone Receptor alpha (TRa), THRA (gene 7067) (UniProt P10827); experiment: ATG_hTRa_XSP1: Attagene TRANS-FACTORIAL Multi-Species (XSP1) HepG2 Assay for human Thyroid hormone Receptor alpha (TRa) (AID 2283805)
human Thyroid hormone Receptor alpha (TRa), THRA (gene 7067), sequence (P10827 whole entry, looked up, the tested form may be a part): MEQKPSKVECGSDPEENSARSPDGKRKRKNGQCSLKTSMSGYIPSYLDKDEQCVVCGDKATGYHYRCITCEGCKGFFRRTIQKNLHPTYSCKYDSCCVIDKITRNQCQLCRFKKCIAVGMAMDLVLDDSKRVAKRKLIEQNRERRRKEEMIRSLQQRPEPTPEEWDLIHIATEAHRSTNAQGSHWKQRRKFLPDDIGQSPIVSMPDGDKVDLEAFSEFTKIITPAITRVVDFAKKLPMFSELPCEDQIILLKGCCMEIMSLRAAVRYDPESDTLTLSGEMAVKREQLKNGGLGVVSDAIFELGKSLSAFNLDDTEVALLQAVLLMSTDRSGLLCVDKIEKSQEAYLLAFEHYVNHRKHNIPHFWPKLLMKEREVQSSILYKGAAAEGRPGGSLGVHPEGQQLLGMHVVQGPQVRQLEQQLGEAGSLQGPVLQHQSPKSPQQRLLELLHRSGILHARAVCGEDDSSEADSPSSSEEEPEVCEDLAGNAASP
In short: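 Reporter transcripts from the human TRa-Gal4 TRANS unit quantified by RT-PCR, fluorescent labeling and capillary electrophoresis after 24 hours of chemical exposure in transfected HepG2 cells; medium contains 3 nM 6-alpha-fluorotestosterone. Positive direction fit against DMSO.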

[8] = tested on: turtle Thyroid Hormone Receptor, alpha (TRa), gene 101949057; experiment: ATG_trTRa_XSP1: Attagene TRANS-FACTORIAL Multi-Species (XSP1) HepG2 Assay for turtle Thyroid Hormone Receptor, alpha (TRa) (AID 2283806)
In short: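 After 24 h chemical exposure, reporter transcripts were measured by RT-PCR with fluorescent primer extension, HpaI digestion and capillary electrophoresis. Cells were transiently transfected HepG2 expressing exogenous NR-Gal4 chimeras; medium contained 3 nM 6-alpha-fluorotestosterone; fitted upward relative to DMSO.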

[9] = molecular target: zebrafish Thyroid Hormone Receptor alpha (TRa), thraa (gene 30670) (UniProt Q98867); experiment: ATG_zfTRa_XSP1: Attagene TRANS-FACTORIAL Multi-Species (XSP1) HepG2 Assay for zebrafish Thyroid Hormone Receptor alpha (TRa) (AID 2283807)
zebrafish Thyroid Hormone Receptor alpha (TRa), thraa (gene 30670), sequence (Q98867 whole entry, looked up, the tested form may be a part): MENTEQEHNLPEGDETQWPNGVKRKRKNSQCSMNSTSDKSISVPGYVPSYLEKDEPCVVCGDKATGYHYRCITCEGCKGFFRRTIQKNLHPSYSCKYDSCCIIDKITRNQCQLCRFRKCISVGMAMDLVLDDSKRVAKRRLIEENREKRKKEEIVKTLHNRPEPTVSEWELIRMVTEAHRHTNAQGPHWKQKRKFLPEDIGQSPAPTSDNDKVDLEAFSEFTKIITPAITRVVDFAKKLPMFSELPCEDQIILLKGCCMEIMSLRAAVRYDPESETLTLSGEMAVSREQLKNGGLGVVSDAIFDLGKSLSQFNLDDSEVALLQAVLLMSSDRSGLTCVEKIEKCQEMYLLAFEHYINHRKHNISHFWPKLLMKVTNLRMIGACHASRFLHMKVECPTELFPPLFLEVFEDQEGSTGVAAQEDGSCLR
In short: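 Reporter transcripts driven by a chimeric zebrafish TRa–Gal4 protein were measured by RT-PCR with fluorescent labelling and capillary electrophoresis. These came from transiently transfected HepG2 cells after 24 h chemical exposure, with 3 nM 6-alpha-fluorotestosterone added; baseline was DMSO.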

[10] = molecular target: zebrafish Thyroid Hormone Receptor beta (TRb), thrb (gene 30607) (UniProt Q9PVE4); experiment: ATG_zfTRb_XSP1: Attagene TRANS-FACTORIAL Multi-Species (XSP1) HepG2 Assay for zebrafish Thyroid Hormone Receptor beta (TRb) (AID 2283809)
zebrafish Thyroid Hormone Receptor beta (TRb), thrb (gene 30607), sequence (Q9PVE4 whole entry, looked up, the tested form may be a part): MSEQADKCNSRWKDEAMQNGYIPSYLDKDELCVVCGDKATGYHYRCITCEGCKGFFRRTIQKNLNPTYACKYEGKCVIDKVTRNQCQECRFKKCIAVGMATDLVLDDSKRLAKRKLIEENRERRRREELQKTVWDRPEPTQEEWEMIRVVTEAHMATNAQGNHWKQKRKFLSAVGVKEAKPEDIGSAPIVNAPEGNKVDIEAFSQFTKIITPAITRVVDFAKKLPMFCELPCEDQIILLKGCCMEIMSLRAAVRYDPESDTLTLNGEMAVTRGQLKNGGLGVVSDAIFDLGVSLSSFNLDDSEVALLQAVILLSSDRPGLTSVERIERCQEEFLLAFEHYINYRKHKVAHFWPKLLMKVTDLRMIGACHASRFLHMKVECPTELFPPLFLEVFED
In short: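 HepG2 cells transiently transfected with multiplexed GAL4-UAS reporter units expressing chimeric zebrafish TRb–Gal4. Dosed 24 h with 3 nM 6-alpha-fluorotestosterone present; reporter mRNA measured by RT-PCR, HpaI digestion and capillary electrophoresis; gain of signal versus DMSO.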

[11] = molecular target: human Thyroid hormone Receptor beta (TRb), THRB (gene 7068) (UniProt P10828); experiment: ATG_hTRb_XSP1: Attagene TRANS-FACTORIAL Multi-Species (XSP1) HepG2 Assay for human Thyroid hormone Receptor beta (TRb) (AID 2283808)
human Thyroid hormone Receptor beta (TRb), THRB (gene 7068), sequence (P10828 whole entry, looked up, the tested form may be a part): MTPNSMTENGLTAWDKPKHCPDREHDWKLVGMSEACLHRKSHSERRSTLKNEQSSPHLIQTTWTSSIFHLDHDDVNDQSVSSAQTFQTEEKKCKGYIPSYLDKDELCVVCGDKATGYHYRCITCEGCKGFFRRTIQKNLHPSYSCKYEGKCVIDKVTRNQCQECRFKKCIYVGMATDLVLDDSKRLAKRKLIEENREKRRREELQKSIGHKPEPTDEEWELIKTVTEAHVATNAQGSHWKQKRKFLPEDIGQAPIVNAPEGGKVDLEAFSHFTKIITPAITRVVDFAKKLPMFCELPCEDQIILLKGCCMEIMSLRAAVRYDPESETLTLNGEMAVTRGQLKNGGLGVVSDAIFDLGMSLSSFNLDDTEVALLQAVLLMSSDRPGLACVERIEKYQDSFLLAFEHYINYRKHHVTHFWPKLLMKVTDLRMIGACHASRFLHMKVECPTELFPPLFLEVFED
In short: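 Readout is reporter mRNA induction measured by RT-PCR, fluorescent labelling and capillary electrophoresis, fitted upward relative to DMSO. Transiently transfected human HepG2 cells expressing NR-Gal4 chimeras were dosed for 24 h, medium containing 3 nM 6-alpha-fluorotestosterone.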

[12] = molecular target: Estrogen receptor beta (Homo sapiens) (UniProt Q92731); experiment: ATG_hERb_XSP1: Attagene TRANS-FACTORIAL Multi-Species (XSP1) HepG2 Assay for human Estrogen Receptor (ESR2) (AID 2283788)
In short: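 HepG2 cells transiently transfected with multiplexed GAL4-UAS reporter units carrying chimeric human ERβ-Gal4; 24 h compound exposure with 3 nM 6-alpha-fluorotestosterone present. Reporter mRNA quantified by RT-PCR, FAM labelling and capillary electrophoresis; gain-of-signal fitted versus DMSO.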

[13] = molecular target: Peroxisome proliferator-activated receptor gamma (Homo sapiens) (UniProt P37231); experiment: ATG_hPPARg_XSP1: Attagene TRANS-FACTORIAL Multi-Species (XSP1) HepG2 Assay for human Peroxisome Proliferator-activated Receptor gamma (PPARg) (AID 2283800)
Peroxisome proliferator-activated receptor gamma (Homo sapiens), sequence (P37231 whole entry, looked up, the tested form may be a part): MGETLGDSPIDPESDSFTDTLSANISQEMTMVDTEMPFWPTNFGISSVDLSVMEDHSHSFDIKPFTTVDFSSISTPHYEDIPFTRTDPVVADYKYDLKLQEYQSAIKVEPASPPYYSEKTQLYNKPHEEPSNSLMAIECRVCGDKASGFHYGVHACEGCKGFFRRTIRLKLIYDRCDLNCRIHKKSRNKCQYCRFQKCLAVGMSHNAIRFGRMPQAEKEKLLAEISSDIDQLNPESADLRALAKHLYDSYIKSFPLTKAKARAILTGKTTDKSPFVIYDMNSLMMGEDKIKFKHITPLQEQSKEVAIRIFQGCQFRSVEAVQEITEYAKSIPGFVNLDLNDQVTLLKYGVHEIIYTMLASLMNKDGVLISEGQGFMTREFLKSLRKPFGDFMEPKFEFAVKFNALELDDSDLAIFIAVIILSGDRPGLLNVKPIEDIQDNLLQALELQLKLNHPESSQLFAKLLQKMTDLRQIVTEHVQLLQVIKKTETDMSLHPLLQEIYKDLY
In short: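 Reporter mRNA induction, measured by RT-PCR with capillary electrophoresis 24 h after dosing, scored as gain over DMSO. Transfected HepG2 cells express exogenous NR-Gal4 chimeras driving GAL4-UAS reporters; medium includes 3 nM 6-alpha-fluorotestosterone.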

[14] = tested on: zebrafish Peroxisome Proliferator-activated Receptor gamma (PPARg), gene 557037; experiment: ATG_zfPPARg_XSP1: Attagene TRANS-FACTORIAL Multi-Species (XSP1) HepG2 Assay for zebrafish Peroxisome Proliferator-activated Receptor gamma (PPARg) (AID 2283801)
In short: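 Trans-activation readout of chimeric zebrafish PPARg–GAL4 in transiently transfected human HepG2 cells, 24 h chemical exposure (medium includes 3 nM 6-alpha-fluorotestosterone). Reporter transcripts measured by RT-PCR and capillary electrophoresis, fitted as gain over DMSO.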

[15] = tested on: turtle Androgen Receptor (AR), gene 101947425; experiment: ATG_trAR_XSP1: Attagene TRANS-FACTORIAL Multi-Species (XSP1) HepG2 Assay for turtle Androgen Receptor (AR) (AID 2283786)
In short: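 Partial androgen stimulation is provided by 3 nM 6-alpha-fluorotestosterone in a multi-species trans-factorial panel expressing a turtle AR–GAL4 fusion in HepG2. After 24 h, reporter mRNA is measured by RT-PCR and capillary electrophoresis and fitted upward against DMSO.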

[16] = molecular target: GAL4 Transcription Factor (Internal Marker), GAL4 (gene 855828) (UniProt P04386); experiment: ATG_GAL4_XSP1: Attagene TRANS-FACTORIAL Multi-Species (XSP1) HepG2 Assay for GAL4 Transcription Factor (Internal Marker) (AID 2283789)
In short: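 This background-control endpoint measures GAL4-driven reporter mRNA via RT-PCR and capillary electrophoresis of labelled fragments. Transiently transfected HepG2 cells were treated 24 h, with 3 nM 6-alpha-fluorotestosterone included, and gain-of-signal was fitted against DMSO.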

[17] = ATG_M_19_XSP1: Attagene TRANS-FACTORIAL Multi-Species (XSP1) HepG2 Assay for M19 Transcription Factor (Internal Marker) (AID 2283798)
In short: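 Readout is reporter mRNA induction quantified via RT-PCR, 6-FAM labeling, HpaI digestion and capillary electrophoresis, fitted in the positive direction versus DMSO baseline. Transfected HepG2 cells exposed 24 h, medium including 3 nM 6-alpha-fluorotestosterone.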

[18] = ATG_M_32_XSP1: Attagene TRANS-FACTORIAL Multi-Species (XSP1) HepG2 Assay for M32 Transcription Factor (Internal Marker) (AID 2283799)
In short: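 Reporter transcripts from the M32 internal-control unit measured by RT-PCR, FAM labelling, HpaI digestion and capillary electrophoresis after 24 h compound exposure of transfected HepG2, 3 nM 6-alpha-fluorotestosterone included; DMSO baseline, positive-direction fit.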

[19] = ATG_XTT_Cytotoxicity_XSP1: Cytotoxicity Assessment in the Attagene TRANS-FACTORIAL Multi-Species (XSP1) HepG2 Assay (AID 2283810)
In short: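 XTT viability readout taken at 24 hours post-dosing in HepG2 liver cells co-treated with 3 nM 6-alpha-fluorotestosterone. Signal loss relative to DMSO controls reflects cytotoxicity.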

Measured: AC50

CCCCCOC(=O)COc1cc(N2C(=O)C3=C(CCCC3)C2=O)c(F)cc1Cl
inactive: [1]

CCCN(CCC)C(=O)SCC
inactive: AR (gene 367)

C[C@]12CC[C@@H]3c4ccc(O)cc4C[C@@H](CCCCCCCCCS(=O)CCCC(F)(F)C(F)(F)F)[C@H]3[C@@H]1CC[C@@H]2O (stereo not given in full)
active: AR (gene 367) 11.9 µM

CC(C)(c1ccc(O)cc1)c1ccc(O)cc1
inactive: [1] | [2] | [3] | [4] | [5] | [6] | [7] | [8] | [9] | [10]
active: AR (gene 367) 43.6 µM

COC(=O)CSc1cc(N=c2sc(=O)n3n2CCCC3)c(F)cc1Cl
inactive: AR (gene 367)
active: [1] 89.5 µM

OB(O)O
inactive: [1]

N[C@@H](Cc1cc(I)c(Oc2ccc(O)c(I)c2)c(I)c1)C(=O)O
inactive: [1]

C#C[C@]1(O)CC[C@H]2[C@@H]3CCC4=CC(=O)CC[C@@H]4[C@H]3CC[C@@]21CC
inactive: [6] | [8] | [9] | [11] | [10]

CC(=O)S[C@@H]1CC2=CC(=O)CC[C@]2(C)[C@H]2CC[C@@]3(C)[C@@H](CC[C@@]34CCC(=O)O4)[C@H]12
inactive: [12] | [2] | [3] | [13] | [14] | [4] | [6] | [7] | [9] | [11] | [10]
active: [5] 0.411 µM

N#CSCSc1nc2ccccc2s1
active: [1] 17.3 µM | AR (gene 367) 15.1 µM

S=C(S)NCCNC(=S)S.[Mn+2].[S-]C([S-])=NCCN=C([S-])[S-].[Zn+2]
inactive: [1]

S=C([S-])NCCNC(=S)[S-].[Mn+2]
inactive: [1]

CSC(=O)c1cccc2nnsc12
inactive: [1] | AR (gene 367)

COC(=O)c1ccccc1C(=O)O
inactive: [1]

CCCCC(CC)COC(=O)c1ccccc1C(=O)O (stereo not given)
inactive: [1] | [15] | [12] | [16] | [2] | [3] | [17] | [18] | [8] | [9] | [10]
active: [14] 64.2 µM | [4] 13.2 µM | [5] 3.95 µM

CCCCC(CC)CN1C(=O)C2C3C=CC(C3)C2C1=O (stereo not given)
inactive: [16] | [17] | [18] | [14] | [10] | [19]
active: [13] 15.5 µM | [4] 27.7 µM | [5] 0.845 µM
